Sampled rows, rich in hits. Any-hit rate of the full collection: about 18%.
IL1B secr inh = inhibitors of inflammasome signaling (IL-1 beta secretion); activity change, % at 57.5 µM; AID 743279; 360,000 tested, 4.7% active; THP-1 LPS/ATP IL-1B secretion, AlphaLISA, 16 h; hits give low values; in the data active means activity change below about -50%; inconclusive means mostly about -30% to -49%
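Secreted IL-1B measured by AlphaLISA bead assay after 16 h compound exposure of THP-1 cells; compounds (final up to 57.5 uM) added 1 h before LPS (250 ng/mL) and ATP (1.25 mM) stimulation; lower signal means less secretion.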
TDP1 cell noCPT = qHTS for Inhibitors of human tyrosyl-DNA phosphodiesterase 1 (TDP1): qHTS in cells in absence of CPT. DT40 Tdp1-/- hTDP1 cells, no CPT, ATP luminescence, 48 h. Potency, µM (highest dose often 46.2 µM), for inactives: top-dose activity change, negative = growth inhibition, hits mostly inhibitors. 420,000 tested, 15% active; further: potency means the concentration at half of the fitted maximal effect; nearly all actives have a fitted effect of over 55% in size
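Chicken DT40 Tdp1-/- cells complemented with human TDP1, screened without camptothecin (DMSO vehicle only), 400 cells/well. Compounds pin-transferred, cells incubated at 37 °C for at least 48 hr. Growth read as ATP-dependent luminescence (CellTiter-Glo, 30 min at RT).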
TDP1 cell CPT = growth inhibition of DT40 Tdp1-/-;hTDP1 cells with camptothecin (screen for TDP1 inhibitors). chicken DT40 Tdp1-/-;hTDP1 cells + 20 nM CPT, ATP luminescence, 48 h. Potency, µM (doses to about 46.2 µM), for inactives: at the highest dose activity change, negative = growth inhibition, usual class: inhibitors. 420,000 tested, 12% active; further: potency means the concentration at half of the fitted maximal effect; nearly all actives have a fitted effect of over 55% in size
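Chicken DT40 Tdp1-/- cells complemented with human TDP1, 400 cells/well, exposed to compounds plus 20 nM camptothecin for at least 48 h at 37 C; viability read as ATP content by CellTiter-Glo luminescence.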
Six1-Eya2 blk = inhibitors of human Six1/Eya2 interaction | Q15475+O00167 | AlphaScreen GST-Six1/His-Eya2 binding, biochemical; hits give low values | activity change, % (no concentration beside the values) | 360,000 tested, 0.56% active | AID 651725; in the data active means activity change below about -65%; inconclusive means mostly about -30% to -63%
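AlphaScreen with GST-Six1 and His-Eya2 (5X mix: 250 nM and 500 nM), glutathione donor and nickel acceptor beads; buffer 50 mM Tris pH 8.0, 300 mM NaCl, 1 mM TCEP; 1 h at 37 C in the dark.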
TDP1 block = blocks human tyrosyl-DNA phosphodiesterase 1. Potency, µM (top dose mostly 130 µM), without a hit: at the top dose activity change, negative = inhibition, hits mostly inhibitors. 350,000 tested, 0.28% active. recombinant TDP1, AlphaScreen DNA substrate cleavage; further: potency means the concentration at half of the fitted maximal effect; nearly all actives have a fitted effect of over 40% in size
Target sequence (Q9NUW8 whole entry, looked up): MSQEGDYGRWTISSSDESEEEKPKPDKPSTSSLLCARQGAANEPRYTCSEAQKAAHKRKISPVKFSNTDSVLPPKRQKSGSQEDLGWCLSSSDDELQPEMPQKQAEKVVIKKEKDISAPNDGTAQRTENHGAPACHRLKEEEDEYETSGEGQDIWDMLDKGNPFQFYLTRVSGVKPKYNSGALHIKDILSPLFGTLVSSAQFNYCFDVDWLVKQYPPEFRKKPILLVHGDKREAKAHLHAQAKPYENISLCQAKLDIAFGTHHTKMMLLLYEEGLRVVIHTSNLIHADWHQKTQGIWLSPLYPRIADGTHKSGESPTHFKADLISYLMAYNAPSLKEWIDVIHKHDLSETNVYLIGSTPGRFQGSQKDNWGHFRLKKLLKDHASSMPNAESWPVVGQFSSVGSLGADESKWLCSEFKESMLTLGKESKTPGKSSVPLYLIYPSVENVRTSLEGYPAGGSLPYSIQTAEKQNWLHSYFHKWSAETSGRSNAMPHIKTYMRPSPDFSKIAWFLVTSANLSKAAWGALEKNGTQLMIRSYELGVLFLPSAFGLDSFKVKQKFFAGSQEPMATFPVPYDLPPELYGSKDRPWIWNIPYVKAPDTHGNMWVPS
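Recombinant human Tdp1 (E. coli-expressed, 1 nM final) preincubated with compounds 15 min at room temperature, then 5'-biotin/3'-phosphotyrosine-FITC DNA substrate (15 nM final) added for 5 min. AlphaScreen beads (10 ug/ml final) added 10 min; cleavage lowers signal.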
CtBP-E1A blk = CtBP/E1A binding inhibition; 340,000 tested, 0.49% active; activity change, % (test concentration not listed); AlphaScreen GST-E1A/His-CtBP binding, 1536-well; hits give low values; AID 651724; in the data active means activity change below about -65%; inconclusive means mostly about -30% to -63%
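Protein mix (5X: 125 nM each GST-E1A, His-CtBP) was incubated with pinned compound 2 h at 37 deg C in dark, in 50 mM Tris pH 8.0 buffer with 300 mM NaCl. Glutathione donor and nickel acceptor beads followed; AlphaScreen signal read after 1 h.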
The depositor's hits bear a star; ? = inconclusive; . = no result shown; [ ] = another dose, or the depositor's remark. Unless noted, the call rests on the fitted dose curve; in most records, active means well fitted curve in the direction sought with a large enough effect; inconclusive means small, poorly fitted or top-dose-only effect, or another doubt; inactive means no such curve, though single readings can be large; an effect the other way counts as inactive or inconclusive. On the % scale 0 is the no-effect control and ±100 the full control effect.

SMILES	IL1B secr inh	TDP1 cell noCPT	TDP1 cell CPT	Six1-Eya2 blk	TDP1 block	CtBP-E1A blk
Oc1ccc(Cl)cc1Cc1cc(Cl)ccc1O	2	15µM*	15µM*	-3	-3%	-3
C#CCCC[C@@H]1OC(=O)CNC(=O)C([C@@H](C)CC)NC(=O)[C@@H]2CCCN2C(=O)C([C@@H](C)CC)OC(=O)[C@H](Cc2ccccc2)N(C)C(=O)[C@H](C(C)C)NC(=O)C1(C)C (some centres undefined)	-14	21µM*	13µM*	6	.	-21
CN1C(=O)NC(=O)[C@]2(Cc3ccccc3N3CCN(c4ccccc4)CC32)C1=O (some centres undefined)	0	?	?	-28	3%	-26
COc1ccc(-c2nn3c(=O)cc(CN4CCN(S(=O)(=O)c5ccc(C)cc5)CC4)nc3s2)cc1	.	16µM*	21µM*	.	0%	.
Nc1nonc1C(=O)N/N=C/c1ccc([N+](=O)[O-])o1	-87*	9.2µM*	7.3µM*	?	-2%	0
CC(=O)O[C@H]1CC[C@@]2(C)[C@H](C1)C(=O)C[C@H]1[C@@H]3CC[C@@H]4[C@@H](CN5C[C@@H](C)CC[C@H]5[C@@]4(C)O)[C@@H]3C[C@@H]12	-6	?	-26%	10	.	.
O=C(NCC1=C(c2ccc3ccccc3c2)C[C@@H]2CC[C@H]1N2Cc1ccco1)c1nccs1	-28	16µM*	?	-13	.	-9
CCOC(=O)[C@]12Cc3cc(C)ccc3[C@H]1N(C(C)C)C(=O)c1ccccc12	-113*	6.5µM*	10µM*	0	.	-14
COC(=O)C12CC3=CC(CC3=O)Cc3ccccc3[C@@H]1CNC2=O (some centres undefined)	.	.	.	.	4%	.
Cc1c(C(=O)NCCC2=CCCCC2)oc2ccc(S(=O)(=O)N3CCC4(CC3)OCCO4)cc12	-66*	23µM*	18µM*	12	2%	-22
COC(=O)C1=C(c2cccc(C#N)c2)C[C@@H]2CC[C@H]1N2C(=O)NCCO	6	4%	-2%	4	0%	6
CC1=CC2/C=C(\C)CCC(O)C(O)/C=C/C(=O)C23C(=O)NC(CC(C)C)C3C1C (centres undefined)	-106*	1.8µM*	3.7µM*	0	1%	2
COc1cc2c(cc1OC)[C@@H]1C(=O)c3ccc4c(c3O[C@@H]1CO2)C[C@H](C(C)C)O4	?	0.16µM*	0.26µM*	-23	3%	-13
COC(=O)/C=C\C(=O)N[C@@H]1CC[C@@]2(O)[C@H]3Cc4ccc(O)c5c4[C@@]2(CCN3CC2CC2)[C@@H]1O5	.	?	?	.	7%	.
CC(C)(C)C(=O)Nc1ccc(S(=O)(=O)N2CC3CC(C2)c2cccc(=O)n2C3)cc1 (centres undefined)	-13	8%	4%	1	3%	8
CCN1C[C@@]2(COC)C3[C@@H](OC)C4[C@@H]1[C@@]3(C1C[C@@]3(O)[C@H](OC(=O)c5ccccc5)C1[C@]4(OC(C)=O)[C@@H](O)[C@@H]3OC)[C@@H](OC)C[C@H]2O (some centres undefined)	.	16%	-4%	.	-9%[56.1 µM]	.
COC(=O)C1=C(c2ccc(F)cc2OCc2ccccc2)C[C@@H]2CC[C@H]1N2C(=O)NC(C)C	-14	21µM*	?	-8	0%	1
Cc1cc(OC(C)C(=O)N[C@H](C(=O)O)c2ccccc2)c2c3c(c(=O)oc2c1)CCC3 (some centres undefined)	6	-4%	10%	-6	.	-7
O=C(N/N=C/c1c(O)n(CCc2ccccc2)c(=O)[nH]c1=O)c1ccncc1	2	?	-7%	?	11%	?
CCOC(=O)[C@]12Cc3cc(OC)ccc3[C@H]1N(C1CCCCC1)C(=O)c1cc(OC)ccc12	-114*	4.6µM*	2.6µM*	-12	.	-6
COC(=O)C1=C(c2ccc(C(C)=O)cc2)C[C@@H]2CC[C@H]1N2C(=O)NCc1ccco1	11	15%	-3%	-6	0%	-1
c1ccc2sc(C3(NCC4CC4)CCCCC3)cc2c1	.	13µM*	16µM*	.	7%	.
CCOC(=O)c1c(C)[nH]c(C)c1S(=O)(=O)N1CCC(C(=O)N2CCN(c3cccc(Cl)c3)CC2)CC1	.	?	?	.	-1%	.
CCCCCCC(Cl)(Cn1ccnc1)c1ccccc1 (centres undefined)	-18	15µM*	?	-11	.	1
O=C1NC(=S)N(c2ccccc2)C(=O)C1C(c1ccncc1)C1C(=O)NC(=S)N(c2ccccc2)C1=O (centres undefined)	8	-18%	3%	-8	.	-7
SMILES	IL1B secr inh	TDP1 cell noCPT	TDP1 cell CPT	Six1-Eya2 blk	TDP1 block	CtBP-E1A blk
COc1ccccc1OCCCn1cc(C=O)c2ccccc21	?	21µM*	?	-2	4%	-3
Cc1ccc(C2CC3CCC(C2)N3Cc2ccccc2F)cc1 (centres undefined)	-85*	?	?	-2	.	14
C[C@]12CC[C@H](O)CC1=CCC1C2CC[C@]2(C)C(=O)CC[C@@H]12 (some centres undefined)	.	30µM*	30µM*	.	10%[56.1 µM]	.
CN(CC(=O)Nc1ccccc1-c1ccccc1)C1CCCCC1	-10	?	23µM*	14	0%	10
COC(=O)C1=C(c2ccc(Cl)c(C(F)(F)F)c2)C[C@@H]2CC[C@H]1N2C(=O)NCCNC(C)=O	16	?	-21%	-5	-2%	4
Cc1cccc(-n2c(-c3cccs3)nc3ccccc3c2=O)c1	24	?	16µM*	-10	3%	13
O=c1[nH]cnc2[nH]ncc12	18	-4%	?	1	5%	4
COc1ccc(-c2nn(Cc3ccccc3)cc2C(=O)NC2CC2)cc1OC	20	14%	5%	-3	-1%[56.1 µM]	5
CN1C(=O)NC(=O)C(N=Nc2ccc(Cl)cc2)C1=O (centres undefined)	-19	?	-8%	-15	.	-24
O=C(OCCN1CCCCC1)C(O)(c1ccccc1)c1ccccc1	.	-1%	7%	.	.	.
COc1ccc(Cn2c(O)c(/C=N/NC(=O)c3ccccc3)c(=O)[nH]c2=O)cc1	-8	?	-25%	?	-3%	-85*
COc1ccc(C(c2nnnn2Cc2ccccc2)N2CCC3(CC2)C(=O)NCN3c2ccccc2)cc1 (centres undefined)	-58*	?	?	-15	.	-12
c1cc2c(cc1NC1=NCCO1)CCCC2	0	?	18µM*	6	.	-3
COc1cc(N2C(=O)CC(=O)NC2=O)cc(OC)c1OC	11	7%	16%	0	.	3
Cc1ccc(NC(=O)c2cc(-c3ccccc3)n(CCCN3CCOCC3)c2C)cc1	?	?	-20%	7	10%	-5
CC(C)CCC[C@@H](C)[C@H]1CC[C@H]2[C@@H]3C(=O)C=C4C[C@@H](O)CC[C@]4(C)[C@H]3CC[C@]12C	19	?	?	0	.	9
O=P1(NCCCl)OCCCN1CCCl (centres undefined)	-17	5%	-22%	7	4%[56.1 µM]	-14
N#Cc1nn(-c2c(Cl)cc(C(F)(F)F)cc2Cl)c(N)c1S(=O)C(F)(F)F (centres undefined)	.	8.6µM*	9.6µM*	.	2%	.
O=C(NCC1=C(c2cccc3ccccc23)C[C@@H]2CC[C@H]1N2Cc1ccco1)c1ccncc1	-19	26µM*	23µM*	-2	.	-3
